Experimental data: PubChem BioAssay
For some assays here: Measured potencies and affinities stand elsewhere. Activity calls are given as the source filed them. Unless noted, how the calls were made is not given here.

Legend:
[1] = antimalarial activity against Dd2 strain (AID 2302;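 active means growth inhibition above 50% at the single 2 µM test dose, taken to imply half-maximal potency below 2 µM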;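 further: 0% = DMSO untreated growth and 100% = chloroquine plus artemisinin killed control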); details: P. falciparum Dd2 in RBCs, LDH growth readout, 72 h; at 2 µM; hits give high values
[2] = human hepatoma cell viability loss – ATP luminescence, cytotoxicity control for P. falciparum antimalarial project, primary screen (AID 2303;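 active means inhibition above 50%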;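 further: 0% = DMSO wells and 100% = digitonin-killed cells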); details: HepG2 viability, 24-48 h, at 10 µM, hits give high values
[3] = target: L-lactate dehydrogenase (Plasmodium falciparum (isolate CDC / Honduras)) (UniProt Q27743); assay: PfLDH activity inhibition – cell lysate, 3D7 strain, counter-screen for P. falciparum growth inhibition project (AID 2304);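 further: 0% = vehicle and 100% = reference inhibitor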; details: P. falciparum 3D7 crude extract, LDH APAD/NBT absorbance; at 2 µM; hits give high values
Sequence of L-lactate dehydrogenase (Plasmodium falciparum (isolate CDC / Honduras)) (Q27743 whole entry, looked up): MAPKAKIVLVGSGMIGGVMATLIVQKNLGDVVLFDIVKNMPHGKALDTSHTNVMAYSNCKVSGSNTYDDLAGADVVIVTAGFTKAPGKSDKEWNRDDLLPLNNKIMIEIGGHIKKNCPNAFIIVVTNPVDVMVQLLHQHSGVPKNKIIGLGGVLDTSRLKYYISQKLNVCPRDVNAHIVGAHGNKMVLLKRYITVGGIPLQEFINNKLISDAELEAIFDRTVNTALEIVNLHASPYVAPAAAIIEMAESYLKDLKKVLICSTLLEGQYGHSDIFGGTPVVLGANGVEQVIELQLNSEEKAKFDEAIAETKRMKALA

[4] = inhibition of 3D7 malaria parasite growth – strain 3D7 (AID 2306);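 further: 0% = DMSO wells and 100% = chloroquine plus artemisinin control wells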; details: P. falciparum 3D7 erythrocytic growth, LDH absorbance, 72 h; at 2 µM; hits give high values
[5] = target: Calcium-dependent protein kinase 1 (Plasmodium falciparum (isolate 3D7)) (UniProt P62344); assay: PfCDPK1 kinase inhibitors, biochemical, TCAMS library (AID 1159585; cut-off not given, nearly all actives have IC50 up to about 0.98 µM;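 further: inhibitors leave more ATP so luminescence rises with inhibition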); details: recombinant PfCDPK1, Kinase-Glo ATP depletion luminescence
Sequence of Calcium-dependent protein kinase 1 (Plasmodium falciparum (isolate 3D7)) (P62344 whole entry, looked up): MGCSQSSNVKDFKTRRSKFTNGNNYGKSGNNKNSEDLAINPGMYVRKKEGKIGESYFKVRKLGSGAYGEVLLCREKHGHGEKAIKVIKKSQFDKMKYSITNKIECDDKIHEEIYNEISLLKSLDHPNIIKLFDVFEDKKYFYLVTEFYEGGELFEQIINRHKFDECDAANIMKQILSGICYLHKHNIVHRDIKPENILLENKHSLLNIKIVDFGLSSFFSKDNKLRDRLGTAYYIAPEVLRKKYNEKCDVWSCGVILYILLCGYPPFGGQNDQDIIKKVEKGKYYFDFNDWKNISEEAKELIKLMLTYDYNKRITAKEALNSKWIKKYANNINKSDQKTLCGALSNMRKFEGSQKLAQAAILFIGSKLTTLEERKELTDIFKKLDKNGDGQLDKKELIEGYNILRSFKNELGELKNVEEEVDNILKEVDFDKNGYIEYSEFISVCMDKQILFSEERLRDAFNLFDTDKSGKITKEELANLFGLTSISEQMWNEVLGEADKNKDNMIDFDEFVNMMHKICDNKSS

[6] = target: Plasmodium falciparum protein kinase 6 (PK6, PF3D7_1337100) (UniProt Q8IDW1); assay: PfPK6 kinase inhibitors, biochemical, TCAMS library (AID 1159586); details: recombinant PfPK6, Kinase-Glo ATP depletion luminescence
Sequence of Plasmodium falciparum protein kinase 6 (PK6, PF3D7_1337100) (Q8IDW1 1-305): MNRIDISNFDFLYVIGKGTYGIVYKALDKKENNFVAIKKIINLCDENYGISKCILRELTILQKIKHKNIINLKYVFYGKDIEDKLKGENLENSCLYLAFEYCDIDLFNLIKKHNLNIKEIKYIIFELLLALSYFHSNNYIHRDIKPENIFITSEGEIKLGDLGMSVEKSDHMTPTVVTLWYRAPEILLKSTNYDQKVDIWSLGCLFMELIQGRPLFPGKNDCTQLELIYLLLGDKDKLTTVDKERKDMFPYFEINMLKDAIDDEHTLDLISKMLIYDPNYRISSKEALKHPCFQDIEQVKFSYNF

[7] = target: Protein kinase 7 (PK7), Plasmodium falciparum 3D7 (PF3D7_0213400) (UniProt Q7YTF7); assay: inhibition of Plasmodium PK7 catalytic activity – biochemical, TCAMS antimalarial set, Kinase-Glo luminescence (AID 1159587); details: recombinant PfPK7, Kinase-Glo ATP depletion luminescence
Sequence of Protein kinase 7 (PK7), Plasmodium falciparum 3D7 (PF3D7_0213400) (Q7YTF7 1-343): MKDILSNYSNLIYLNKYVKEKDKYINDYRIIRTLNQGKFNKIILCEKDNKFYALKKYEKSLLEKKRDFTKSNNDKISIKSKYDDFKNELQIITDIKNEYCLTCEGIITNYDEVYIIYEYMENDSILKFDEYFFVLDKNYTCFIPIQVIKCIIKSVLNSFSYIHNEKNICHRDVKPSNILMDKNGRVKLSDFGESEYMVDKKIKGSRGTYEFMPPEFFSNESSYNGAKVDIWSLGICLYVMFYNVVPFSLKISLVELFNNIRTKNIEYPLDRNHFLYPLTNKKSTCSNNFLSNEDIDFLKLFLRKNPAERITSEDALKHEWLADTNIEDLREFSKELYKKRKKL

[8] = target: Calcium-dependent protein kinase 4 (Plasmodium falciparum (isolate 3D7)) (UniProt Q8IBS5); assay: PfCDPK4 kinase inhibitors, biochemical, TCAMS library (AID 1159588; cut-off not given, nearly all actives have IC50 up to about 0.91 µM); details: recombinant PfCDPK4, Kinase-Glo ATP depletion luminescence
Sequence of Calcium-dependent protein kinase 4 (Plasmodium falciparum (isolate 3D7)) (Q8IBS5 whole entry, looked up): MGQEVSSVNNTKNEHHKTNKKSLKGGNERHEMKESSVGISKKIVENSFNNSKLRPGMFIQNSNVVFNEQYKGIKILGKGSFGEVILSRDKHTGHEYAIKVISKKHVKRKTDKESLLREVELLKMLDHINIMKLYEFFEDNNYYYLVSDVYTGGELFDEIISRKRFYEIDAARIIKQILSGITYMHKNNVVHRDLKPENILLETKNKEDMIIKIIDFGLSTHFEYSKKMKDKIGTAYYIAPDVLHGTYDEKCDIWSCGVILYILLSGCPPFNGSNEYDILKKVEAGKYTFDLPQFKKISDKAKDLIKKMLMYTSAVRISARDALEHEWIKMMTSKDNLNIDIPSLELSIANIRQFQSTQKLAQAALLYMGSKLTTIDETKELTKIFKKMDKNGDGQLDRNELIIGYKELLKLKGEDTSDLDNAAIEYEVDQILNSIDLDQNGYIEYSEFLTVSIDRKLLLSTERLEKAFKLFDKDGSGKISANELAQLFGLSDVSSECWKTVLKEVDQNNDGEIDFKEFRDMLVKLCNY

CCc1cn2c3c(cc(C(=O)N[C@@H](Cc4ccccc4)[C@H](O)CNC4CCOCC4)cc13)N(CC(F)(F)F)S(=O)(=O)CC2
active: growth inhibition [1] 98% | growth inhibition [4] 98%
inactive: inhibition [2] 4% | inhibition [3] -2% | outcome [5] | outcome [6] | outcome [7] | outcome [8]

CN1CCN(c2ccnc3ccc(NC(=O)Nc4cccc5c(Br)cccc45)cc23)CC1
active: growth inhibition [1] 96% | growth inhibition [4] 100%
inactive: inhibition [2] 7% | inhibition [3] 6% | outcome [5] | outcome [6] | outcome [7] | outcome [8]

CCCc1ccc(NC(=O)c2cccc(CN3CCCN(Cc4cccc(O)c4)CC3)c2)cc1
active: growth inhibition [4] 97%
inactive: growth inhibition [1] 40% | inhibition [2] 15% | inhibition [3] -2% | outcome [5] | outcome [6] | outcome [7] | outcome [8]

COc1cc(C)c(NC(=O)c2cccc3c(=O)c(C)c(-c4ccccc4)oc23)cc1OC
inactive: growth inhibition [1] 32% | inhibition [3] 2% | outcome [5] | outcome [6] | outcome [7] | outcome [8]
active: inhibition [2] 96% | growth inhibition [4] 86%

COc1ccc2ncc(C#N)c(CCN3CCC(NCc4ccc5c(c4)NC(=O)CO5)CC3)c2c1
inactive: growth inhibition [1] 43% | inhibition [2] 25% | inhibition [3] -3% | outcome [5] | outcome [6] | outcome [7] | outcome [8]
active: growth inhibition [4] 99%

Nc1c(Cl)cc(C(O)CNCCCCCOCCCc2ccc3ncccc3c2)cc1Cl (stereo not given)
inactive: inhibition [2] 24% | inhibition [3] -8% | outcome [5] | outcome [6] | outcome [7] | outcome [8]
active: growth inhibition [1] 77% | growth inhibition [4] 96%

Cc1cc(NCCc2ccccc2)nc(/N=C(\N)Nc2cccc(F)c2)n1
active: growth inhibition [4] 91%
inactive: growth inhibition [1] -1% | inhibition [2] -6% | inhibition [3] -2% | outcome [5] | outcome [6] | outcome [7] | outcome [8]

COc1ccc(NC(=O)[C@H](CC(C)C)Nc2cc(C)nc(Nc3ccccc3)n2)cc1
active: growth inhibition [1] 92% | growth inhibition [4] 101%
inactive: inhibition [2] 25% | inhibition [3] -1% | outcome [5] | outcome [6] | outcome [7] | outcome [8]

CCc1cc(OC)ccc1C1CCN(CCCCNC(=O)c2ccc(NC(=O)c3ccc(Cl)cc3)cc2)CC1
active: growth inhibition [1] 61% | growth inhibition [4] 95%
inactive: inhibition [2] 23% | inhibition [3] 6% | outcome [5] | outcome [6] | outcome [7] | outcome [8]

C=C(C)Cn1cc(C2CCN(CCCCNC(=O)c3sc(-c4ccc(Cl)cc4Cl)nc3CO)CC2)c2ccccc21
active: growth inhibition [4] 82%
inactive: growth inhibition [1] 19% | inhibition [2] 22% | inhibition [3] 4% | outcome [5] | outcome [6] | outcome [7] | outcome [8]

c1ccc(CSC2=NNC(c3ccccn3)S2)cc1 (stereo not given)
inactive: inhibition [2] 6% | inhibition [3] 0% | outcome [5] | outcome [6] | outcome [7] | outcome [8]
active: growth inhibition [1] 65% | growth inhibition [4] 80%

COc1ccc(-c2cc3ncnc(N4CCN(CCN5CCCC5)CC4)c3s2)cc1
active: growth inhibition [1] 90% | growth inhibition [4] 98%
inactive: inhibition [2] 22% | inhibition [3] -2% | outcome [5] | outcome [6] | outcome [7] | outcome [8]

CN(C(=O)Cc1ccc(Cl)cc1)C1CCN(CCCCCNC(=O)/C=C/c2ccc(Cl)c(Cl)c2)CC1
inactive: growth inhibition [1] 16% | inhibition [3] -6% | outcome [5] | outcome [6] | outcome [7] | outcome [8]
active: inhibition [2] 69% | growth inhibition [4] 83%

Cc1ccccc1CNc1noc(-c2sccc2Br)n1
inactive: inhibition [2] -2% | inhibition [3] -3% | outcome [5] | outcome [6] | outcome [7] | outcome [8]
active: growth inhibition [1] 88% | growth inhibition [4] 99%

COc1cc(C(=O)NC2CCN(Cc3ccccc3)CC2)ccc1-c1nc2cc(Cl)c(C)cc2[nH]1
inactive: inhibition [2] -3% | inhibition [3] 0% | outcome [5] | outcome [6] | outcome [7] | outcome [8]
active: growth inhibition [1] 97% | growth inhibition [4] 99%

O=c1ccccn1CCCC1CCCCN1 (stereo not given)
active: growth inhibition [4] 96%
inactive: growth inhibition [1] -1% | inhibition [2] -1% | inhibition [3] 0% | outcome [5] | outcome [6] | outcome [7] | outcome [8]

CO/C(=C\C=C\c1cc2cc(Cl)c(Cl)cc2[nH]1)C(=O)NC1C[C@H]2CCC[C@@H](C1)N2C (stereo not given in full)
active: growth inhibition [1] 51% | growth inhibition [4] 93%
inactive: inhibition [2] 42% | inhibition [3] -2% | outcome [5] | outcome [6] | outcome [7] | outcome [8]

COc1c(C2CCN(CCCCNC(=O)c3ccc(-c4ccc(Cl)cc4)c(OCC(N)=O)c3)CC2)ccc2c1CCCC2
active: growth inhibition [4] 97%
inactive: growth inhibition [1] 11% | inhibition [2] 43% | inhibition [3] 3% | outcome [5] | outcome [6] | outcome [7] | outcome [8]

CCc1cc(CNC2CCN(CCc3c(F)cnc4ccc(OC)nc34)CC2)cc2c1OCCO2
inactive: inhibition [2] 46% | inhibition [3] 1% | outcome [5] | outcome [6] | outcome [7] | outcome [8]
active: growth inhibition [1] 94% | growth inhibition [4] 100%

COC(=O)/C=C/c1ccc(CCC(C)NCC(O)c2cccc(Cl)c2)cc1 (stereo not given)
active: growth inhibition [1] 77% | growth inhibition [4] 94%
inactive: inhibition [2] 5% | inhibition [3] 4% | outcome [5] | outcome [6] | outcome [7] | outcome [8]

O=C(NC(c1ccccc1)c1ccc2cccnc2c1O)c1ccccc1 (stereo not given)
active: growth inhibition [1] 63% | inhibition [2] 53% | growth inhibition [4] 94%
inactive: inhibition [3] -4% | outcome [5] | outcome [6] | outcome [7] | outcome [8]

Oc1ccc(CCNc2nc(NCCCOc3ccccc3-c3cccnc3)nc(N3CCNCC3)n2)cc1
inactive: growth inhibition [1] 1% | inhibition [2] 10% | inhibition [3] 0% | outcome [5] | outcome [6] | outcome [7] | outcome [8]
active: growth inhibition [4] 92%

N/C(=N\c1cccc(Cc2ccc([N+](=O)[O-])cc2)n1)Nc1ccccc1
active: growth inhibition [4] 96%
inactive: growth inhibition [1] 19% | inhibition [2] 28% | inhibition [3] 4% | outcome [5] | outcome [6] | outcome [7] | outcome [8]

Clc1ccc2c(Cl)c(CNCCCNc3nc4ccccc4[nH]3)[nH]c2c1
inactive: growth inhibition [1] 7% | inhibition [2] 38% | inhibition [3] -1% | outcome [5] | outcome [6] | outcome [7] | outcome [8]
active: growth inhibition [4] 101%

CCc1nnc2sc(-c3cccc(NC(=O)c4ccc(OC)c(Cl)c4)c3)nn12
inactive: inhibition [2] 3% | inhibition [3] -2% | outcome [5] | outcome [6] | outcome [7] | outcome [8]
active: growth inhibition [1] 55% | growth inhibition [4] 92%

O=C(Nc1ccc(F)cc1F)NC1CCN(CCCCCNC(=O)[C@@H]2C[C@H]2c2ccc(Cl)c(Cl)c2)CC1
inactive: growth inhibition [1] 32% | inhibition [2] 41% | inhibition [3] 1% | outcome [5] | outcome [6] | outcome [7] | outcome [8]
active: growth inhibition [4] 100%

Nc1nc2c(cnn2CCCCCCCP(=O)(O)O)c(=O)[nH]1
active: growth inhibition [1] 91% | growth inhibition [4] 94%
inactive: inhibition [2] -3% | inhibition [3] 4% | outcome [5] | outcome [6] | outcome [7] | outcome [8]

N#Cc1ccc2c(c1)CN(CCC1CCC(NC(=O)c3cc4ccccc4cc3N)CC1)CC2 (stereo not given)
inactive: inhibition [2] 5% | inhibition [3] -8% | outcome [5] | outcome [6] | outcome [7] | outcome [8]
active: growth inhibition [1] 52% | growth inhibition [4] 80%

CCN(c1cc(C)nc(Nc2ccc(Cl)cc2)n1)[C@H]1CCN(Cc2ccccc2)C1
active: growth inhibition [4] 94%
inactive: growth inhibition [1] 31% | inhibition [2] 46% | inhibition [3] 2% | outcome [5] | outcome [6] | outcome [7] | outcome [8]

COc1ccc2nccc([C@@H](O)CN3CCC(NC(=O)C(c4cc5ccccc5o4)N4CCN(c5ccccc5)CC4)CC3)c2c1 (stereo not given in full)
inactive: inhibition [2] 19% | inhibition [3] -2% | outcome [5] | outcome [6] | outcome [7] | outcome [8]
active: growth inhibition [1] 99% | growth inhibition [4] 99%

COc1ccc2c(NN=Cc3cccc(F)c3)cc(C)nc2c1
active: growth inhibition [1] 100% | growth inhibition [4] 101%
inactive: inhibition [2] 17% | inhibition [3] -4% | outcome [5] | outcome [6] | outcome [7] | outcome [8]

O=C1c2ccc([N+](=O)[O-])cc2C(=O)N1c1ccc2[nH]ncc2c1
active: growth inhibition [4] 87%
inactive: growth inhibition [1] -1% | inhibition [2] 11% | inhibition [3] -1% | outcome [5] | outcome [6] | outcome [7] | outcome [8]

Nc1nc2ncn(COC(COCc3ccccc3)COCc3ccccc3)c2c(=O)[nH]1 (tested in a mixture with another compound)
inactive: inhibition [2] 18% | inhibition [3] -7% | outcome [5] | outcome [6] | outcome [7] | outcome [8]
active: growth inhibition [1] 57% | growth inhibition [4] 86%

CC(C)C[C@@H](NC(=O)OC(C)(C)C)C(=O)Nc1ccc(Cc2ccc(NC(=O)[C@@H](CC(C)C)NC(=O)OC(C)(C)C)cc2)cc1
active: growth inhibition [1] 96% | growth inhibition [4] 96%
inactive: inhibition [2] 8% | inhibition [3] 6% | outcome [5] | outcome [6] | outcome [7] | outcome [8]

Cc1cc(NCCC(=O)NCCOc2ccccc2)nc(Nc2ccccc2)n1
active: growth inhibition [1] 55% | growth inhibition [4] 94%
inactive: inhibition [2] 26% | inhibition [3] -1% | outcome [5] | outcome [6] | outcome [7] | outcome [8]

NCC(=O)Nc1cccc(Nc2nccc(-c3c(-c4cccc(NC(=O)c5ccccc5)c4)nn4ccccc34)n2)c1
active: growth inhibition [1] 87% | growth inhibition [4] 96%
inactive: inhibition [2] 45% | inhibition [3] 0% | outcome [5] | outcome [6] | outcome [7] | outcome [8]

CS(=O)(=O)c1cccc(-c2cnc(N)c3cc(-c4cccc(F)c4)ccc23)c1
inactive: growth inhibition [1] 13% | inhibition [2] 45% | inhibition [3] 2% | outcome [5] | outcome [6] | outcome [7] | outcome [8]
active: growth inhibition [4] 97%

Cc1cc(N[C@@H](Cc2ccccc2)C(=O)NCc2cccs2)nc(NCCc2ccccn2)n1
active: growth inhibition [4] 93%
inactive: growth inhibition [1] 49% | inhibition [2] -4% | inhibition [3] -2% | outcome [5] | outcome [6] | outcome [7] | outcome [8]

CCCN(CCCN(CCCN(CCC)C(C)C)c1cc(C)nc(Nc2ccc(Cl)cc2)n1)C(C)C
inactive: inhibition [2] 39% | inhibition [3] 0% | outcome [5] | outcome [6] | outcome [7] | outcome [8]
active: growth inhibition [1] 99% | growth inhibition [4] 102%

CN(C)CCCNc1ncnc2c1[nH]c1ccc(F)cc12
active: growth inhibition [4] 100%
inactive: growth inhibition [1] -1% | inhibition [2] 14% | inhibition [3] 1% | outcome [5] | outcome [6] | outcome [7] | outcome [8]
